Screening data: PubChem, several laboratories
HIF-2a inh – HIF-2a reporter inhibitors, primary screen, luminescence, 786-0 RCC cells. 786-0 RCC cells HIF-2a reporter, luciferase luminescence, overnight. 360,000 compounds, 0.72% hits. inhibition, % at 18.8 µM;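 active means inhibition of the luminescence signal of 40% or more relative to plate controls, in a single-dose primary screen at 18.75 µM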
ABHD5-PLIN5 inh – ABHD5-PLIN5 interaction inhibitors, primary screen, cell lysate, split luciferase complementation, luminescence | inhibition, % at 4 µM | Perilipin-5 (Homo sapiens) + 1-acylglycerol-3-phosphate O-acyltransferase ABHD5 (Homo … | Split G. princeps luciferase complementation, 4 h | 360,000 compounds, 0.78% hits | AID 602281, 2012;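 active means inhibition above the mean inhibition across every tested compound plus 3 SD, cut at about 22% in these data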;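 further: 0% = DMSO only wells and the 100% control is not disclosed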
CF NFkB block – inhibitors of PAF-induced NF-kB signaling, primary screen, cell-based, GFP fluorescence, uHTS; KKLEB NF-kB-GFP reporter, GFP fluorescence overnight; inhibition, % at 5 µM; 360,000 compounds, 0.86% hits; AID 588850, 2011;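 active means at least 50% inhibition at 5 µM, scaled per plate between neutral and stimulator controls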;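 further: PAF is a Pseudomonas aeruginosa culture filtrate used as stimulus; plate controls were PAF-stimulated DMSO wells for no effect and unstimulated DMSO wells for full effect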
KKLEB cytotox – cytotoxicity in KKLEB CF airway cells, primary screen, cytotoxicity control for CF NF-kB inhibitor project, cell-based, uHTS, fluorescence assay plates | KKLEB CF airway cells viability, ATPlite luminescence, overnight; hits give low values; cells stimulated with P. aeruginosa culture filtrate | activity change (cytotoxicity), % at 5 µM | 360,000 compounds, 0.36% hits | AID 602141, 2011;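 active means corrected activity change at or below -50% at 5 µM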
Mdm2-MdmX inh – inhibitors of human Mdm2-MdmX association, primary screen, cell-based, luminescence, split luciferase, SaOS-2, uHTS; Protein Mdm4 (Homo sapiens) + E3 ubiquitin-protein ligase Mdm2 (Homo sapiens), …; SaOS-2 split-luciferase Mdm2/MdmX complementation; inhibition, % at 8 µM; 330,000 compounds, 3% hits;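 active means inhibition of at least 50% at 8 µM in the primary screen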
Target sequence (O15151 whole entry, looked up): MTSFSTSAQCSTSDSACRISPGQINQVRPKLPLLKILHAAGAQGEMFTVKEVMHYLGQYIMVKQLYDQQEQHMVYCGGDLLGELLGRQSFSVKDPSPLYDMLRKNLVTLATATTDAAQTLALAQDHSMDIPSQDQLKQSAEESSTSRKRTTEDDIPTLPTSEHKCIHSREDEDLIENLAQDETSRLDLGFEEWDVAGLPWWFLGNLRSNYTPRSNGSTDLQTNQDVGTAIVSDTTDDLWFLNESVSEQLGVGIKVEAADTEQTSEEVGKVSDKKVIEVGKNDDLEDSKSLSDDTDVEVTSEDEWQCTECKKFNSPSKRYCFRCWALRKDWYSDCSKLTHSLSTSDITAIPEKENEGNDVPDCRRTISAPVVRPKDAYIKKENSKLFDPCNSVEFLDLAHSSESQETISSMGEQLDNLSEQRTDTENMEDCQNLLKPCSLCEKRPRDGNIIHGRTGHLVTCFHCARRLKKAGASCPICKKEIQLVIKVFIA
Target sequence (Q00987 whole entry, looked up): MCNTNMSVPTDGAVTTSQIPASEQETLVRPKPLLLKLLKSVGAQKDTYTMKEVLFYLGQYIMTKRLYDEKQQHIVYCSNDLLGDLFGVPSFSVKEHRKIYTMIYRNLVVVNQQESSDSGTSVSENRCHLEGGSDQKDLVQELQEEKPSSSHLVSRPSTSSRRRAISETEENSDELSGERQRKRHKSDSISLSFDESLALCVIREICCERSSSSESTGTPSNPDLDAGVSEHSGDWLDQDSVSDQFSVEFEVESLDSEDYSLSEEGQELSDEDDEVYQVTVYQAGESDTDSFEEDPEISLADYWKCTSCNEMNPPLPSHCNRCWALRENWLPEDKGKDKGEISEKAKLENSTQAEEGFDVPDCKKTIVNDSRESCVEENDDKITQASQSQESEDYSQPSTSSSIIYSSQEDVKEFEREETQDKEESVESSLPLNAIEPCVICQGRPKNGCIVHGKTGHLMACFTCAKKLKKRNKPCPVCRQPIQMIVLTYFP
Peg3 prom inh – Peg3 promoter-driven luciferase inhibitors, primary screen, cell-based, HeLa, luciferase luminescence; HeLa PEG-Prom luciferase reporter, overnight; 360,000 compounds, 1.7% hits; inhibition, % at 20 µM;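 active means inhibition of at least 50% at 20 µM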
Mdm2-MdmX conf – Mdm2-MdmX complex disruptors, retested hits, confirmation, luminescence, single concentration; Mdm2-MdmX binding, luminescent assay; inhibition, % at 8 µM; shares compounds with Mdm2-MdmX inh; AID 489028, 2010; 10,000 compounds, 55% hits; in the data active means inhibition above about 40%
FLuc counter – full-length luciferase signal inhibition, confirmation, counter-screen for Mdm2/MdmX interaction inhibitor project, cell-based, single concentration, SaOS-2. 6,200 compounds, 77% hits. inhibition, % at 8 µM. AID 504607, 2011. SaOS-2 full-length luciferase counterscreen, luminescence. shares compounds with Mdm2-MdmX inh;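 active means mean inhibition at 8 µM reaching about 37%, which flags the compound as non-specific, limit read from the data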;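 further: p53-null SaOS-2 cells with luciferase driven by a doxycycline-inducible promoter; compound on cells about two nights before reading with doxycycline added after day one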
Starred values were filed as active, the others as inactive; nt = no result shown. Most compounds without a hit are left out; they make up all but 4.6% or so of the library.

SMILES	HIF-2a inh	ABHD5-PLIN5 inh	CF NFkB block	KKLEB cytotox	Mdm2-MdmX inh	Peg3 prom inh	Mdm2-MdmX conf	others
CC(C)C[C@@H]1CC2=C(C(=O)OC(C)(C)O2)[C@H](c2ccc(Cl)cc2)O1	-7	-8	nt	nt	nt	nt	nt
C[C@H]1CN([C@@H](C)CO)C(=O)CCCn2nncc2CO[C@@H]1CN(C)Cc1ccccc1C(F)(F)F	6	8	5	6	nt	-22	nt
Cc1cc(NC(=O)C(C)Sc2nc(-c3cccs3)nc3ccccc23)no1 (stereo not drawn)	-17	-2	8	-16	84*	-1	52*	FLuc counter=68*
O=C(Nc1ccc(-c2csc(Nc3cccc(C(F)(F)F)c3)n2)cc1)c1cc([N+](=O)[O-])cc(C(F)(F)F)c1	-4	1	13	8	68*	-17	7
O=C(Nc1ccccn1)c1sc2cccc(F)c2c1Cl	-129	-1	-13	-48	-63	-142	nt
Cn1c(=O)oc2cc(S(=O)(=O)N3CCC(C(=O)NCc4ccccc4Cl)CC3)ccc21	4	4	-2	-7	51*	26	-21
Nc1c(S(=O)(=O)c2cccs2)c2nc3ccccc3nc2n1/N=C/c1cccc(O)c1	40*	2	-10	10	79*	92*	56*	FLuc counter=86*
CCc1cc(C(=O)N/N=C/c2ccc(O)cc2O)c2ccccc2n1	9	5	-8	3	63*	52*	64*	FLuc counter=36*
CCOc1ccccc1NC(=S)NCc1cccn1C	6	-1	0	-2	4	17	nt
CCOc1ccc2c(c1)C(=O)C(=O)N2CC1COc2ccccc2O1 (stereo not drawn)	10	2	33	2	69*	-2	30
CCOC(=O)c1ccc(-c2ccc(/C=N/NC(=O)CN(c3ccccc3Br)S(C)(=O)=O)o2)cc1	-160	-5	-7	3	51*	-104	-4
CC(C)(C)OC(=O)NCCCC[C@H](NC(=O)c1[nH]cnc1C(=O)Nc1ccc(Cl)cc1)C(=O)OC(C)(C)C	19	3	10	4	56*	63*	5
Cc1c(N=NC2=C(O)CC(C)(C)CC2=O)cc2c(c1[N+](=O)[O-])C(C)(C)CC2(C)C	-2	14	2	-3	70*	7	21
Cc1cccc(NC(=O)c2nc[nH]c2C(=O)NCCCCCCNC(=O)c2[nH]cnc2C(=O)Nc2cccc(C)c2)c1	5	-10	-24	2	71*	45	-22
Cc1nn(-c2ccccc2)c(Cl)c1C1C(C#N)=C(N)Oc2c1c(C)nn2-c1ccccc1 (stereo not drawn)	14	-1	0	0	-1	12	nt
Cc1ccc(/C=C2/Sc3ccc(C(=O)NCc4ccccn4)cc3NC2=O)cc1	-13	1	-9	12	70*	2	32
Cc1ccc(-n2c(O)c(C=Nc3ccc4c(c3)OCO4)c3ccccc3c2=O)cc1C	-17	9	30	-38	40	27	nt
O=C(O)C(Cc1ccccc1)N1C(=O)c2cccc3cccc(c23)C1=O (stereo not drawn)	18	0	0	-8	-26	12	nt
COc1ccc(OC)c(NC(=O)c2sc3ncnc(N4CCN(c5ccccn5)CC4)c3c2C)c1	-2	-11	-6	3	-8	18	nt
COc1ccc(-c2cc(-c3cccs3)c(C#N)c(SCC(=O)NCc3ccccc3)n2)cc1	0	2	-5	-16	61*	8	12
CCCCn1c(N)c(-c2nc3ccccc3s2)c2c([N+](=O)[O-])nn(C)c(=O)c21	-25	-2	49	-33	33	16	nt
